Compounds with a hit are over-represented: about 2.1% of the library has one in this group of screens.
HSV replic up – enhancers of HSV replication in host cells, fold increase, host cell viability; 220,000 compounds, 0.005% hits; HSV replication augmentation in cells; maximum fold increase; in the data active = maximum fold increase above about 1.5; inconclusive = no clear call, values can overlap the other calls; tested in PC3 cells
m-calpain inh – inhibitors of pig calpain II, primary screen, biochemical, fluorogenic peptide substrate, 1536-well; purified calpain II, 30 min; inhibition, % at 16 µM; 220,000 compounds, 0.37% hits;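 active = inhibition above about 50%, limit read from the data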
Arbovirus inh – antivirals against arbovirus infection, primary screen, cell-based, full library, 10K replicate subset | arbovirus infection cell-based antiviral screen | inhibition, % at 10 µM | 200,000 compounds, 0.37% hits; in the data active = inhibition above about 30%
HMGR II inh – inhibitors of E. faecalis class II HMGR, primary screen, biochemical, Enterococcus faecalis; purified E. faecalis HMGR, NADPH absorbance 340 nm kinetic; HMG-CoA reductase (Enterococcus faecalis, mvaE); AID 1066, 2008; 190,000 compounds, 0.41% hits; inhibition, % at 10 µM;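 active = inhibition above a set limit, the median over all tested compounds plus 3 SD, cut at about 9.5% in these data; inconclusive = no clear call, values can overlap the other calls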;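 note: enzyme runs in reverse so mevalonate oxidation gives rising NADPH absorbance; 0% = complete reaction with DMSO and 100% = background rate lacking mevalonate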
ROMK primary – ROMK potassium channel modulators, primary screen, cell-based, thallium flux, MLSMR library; ATP-sensitive inward rectifier potassium channel 1 (Homo sapiens), P48048; Tet-inducible ROMK, thallium flux fluorescence; actives lie on both sides; B-score at 10 µM; 130,000 compounds, 2% hits;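 active = signal ratio slope over the read window, or its plate-corrected B-score, at least 3 SD from the plate mean, either direction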;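 note: B-score of the F/F0 ratio slope over 7 to 12 s after thallium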
Target sequence (P48048 whole entry, looked up): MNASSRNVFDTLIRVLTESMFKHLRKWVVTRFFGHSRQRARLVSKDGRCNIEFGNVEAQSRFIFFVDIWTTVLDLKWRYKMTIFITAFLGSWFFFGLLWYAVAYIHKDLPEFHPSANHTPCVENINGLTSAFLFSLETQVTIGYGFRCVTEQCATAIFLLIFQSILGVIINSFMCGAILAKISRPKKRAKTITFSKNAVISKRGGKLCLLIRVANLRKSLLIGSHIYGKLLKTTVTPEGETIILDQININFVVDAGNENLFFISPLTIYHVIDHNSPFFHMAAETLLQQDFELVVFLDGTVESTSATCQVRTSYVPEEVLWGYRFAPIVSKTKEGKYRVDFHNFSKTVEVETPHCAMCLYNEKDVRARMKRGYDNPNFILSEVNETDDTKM
ROMK retest – ROMK channel modulator hit retest, confirmation, cell-based, thallium flux, duplicate, resupplied hits | shares compounds with ROMK primary | normalized thallium flux (F/F0 slope) at 10 µM | 3,000 compounds, 54% hits | fluorescence ratio; stronger effect = lower value;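 active = Flux at 10 µM at least 3 SD below or above vehicle control mean in one or both replicates; inconclusive = no clear call, values can overlap the other calls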
Numbers without * were called inactive.

`Fc1ccc(-c2n[nH]c(=S)c3ccccc23)cc1` gave HSV replic up inactive, m-calpain inh 1.7, Arbovirus inh -1.1 and HMGR II inh 0.1.
For COc1cccc(CNCCNC(=O)c2ccco2)c1OC the results were HSV replic up inactive, m-calpain inh -44.9, Arbovirus inh 5.6, HMGR II inh -0.5, ROMK primary 2.93* and ROMK retest 0.0778.
`CNc1ccccc1C(=O)OC` gave HSV replic up inactive, m-calpain inh -49.3 and ROMK retest 0.0814.
For CCC(=O)Nc1cccc(C(=O)/C=C/c2cccs2)c1 the results were HSV replic up inactive, m-calpain inh 41.9, Arbovirus inh -30.5, HMGR II inh -5.4, ROMK primary -1.35 and ROMK retest 0.0686*.
CCc1ccc(NC(=O)C(C)OC(=O)c2ccc(N3CCCC3)c([N+](=O)[O-])c2)cc1 (configuration not stated) was read as HSV replic up inactive, m-calpain inh 29.7, Arbovirus inh -1.0 and HMGR II inh 1.9.
Screening Cc1ccc(CNC(=O)C(=O)NCC2OCCN2C(=O)c2ccc3c(c2)OCO3)cc1 (configuration not stated) returned HSV replic up inactive, m-calpain inh 9.8, Arbovirus inh -5.8, HMGR II inh -1.9 and ROMK primary -1.11.
Cc1ccc(C)c2[nH]c(=O)c(CN(CC3CCCO3)C(=S)NCc3ccco3)cc12 (configuration not stated) was read as HSV replic up inactive, m-calpain inh -20.7, ROMK primary -3.52* and ROMK retest inconclusive.
Screening CCCCCCCOC(=O)C[N+](C)(C)CCOC1CC2CCC1(C)C2(C)C (configuration not stated) returned HSV replic up inactive, m-calpain inh -9.2, Arbovirus inh -33.2, HMGR II inh -7.4 and ROMK retest 0.043*.
`COc1ccc(CN(C)C(=O)COC(=O)c2c(-c3ccccc3Cl)noc2C)cc1` gave HSV replic up inactive, m-calpain inh 24.2, Arbovirus inh 12.1, HMGR II inh -6.7 and ROMK primary -3.16.
Screening Cc1cc(N2CCOCC2)nc(NCc2ccccc2)n1 returned HSV replic up inactive, m-calpain inh 7.0, Arbovirus inh 1.9 and HMGR II inh -0.4.
For CCCN1C(=O)/C(=C/c2ccncc2)SC1=S the results were HSV replic up inactive, m-calpain inh 11.9, Arbovirus inh -1.1, HMGR II inh -1.0, ROMK primary -2.84* and ROMK retest 0.0444*.
Cc1cc(C)nc(SCCn2c(N3CC(C)OC(C)C3)nc3c2c(=O)n(C)c(=O)n3C)n1 (configuration not stated) was read as HSV replic up inactive, m-calpain inh 22.9, Arbovirus inh 6.3 and HMGR II inh -4.3.
For c1ccc(-n2cnc3cc(NCc4ccco4)ccc32)cc1 the results were HSV replic up inactive, m-calpain inh 8.3, Arbovirus inh -18.3, HMGR II inh -8.4, ROMK primary 3.31* and ROMK retest inconclusive.
CC(C)(C)c1ccc(NC(=O)c2c(F)cccc2Cl)cc1 was read as HSV replic up inactive and m-calpain inh -11.4.
`CC(C)OC(=O)c1c(NC(=O)c2cccs2)sc2c1CCCC2` gave HSV replic up inactive, m-calpain inh -480.6, Arbovirus inh 5.6, HMGR II inh -0.4 and ROMK primary 0.139.
Screening O=C(CCC(=O)Nc1ccccc1)NNS(=O)(=O)c1ccccc1[N+](=O)[O-] returned HSV replic up inactive, m-calpain inh 15.3, Arbovirus inh 5.6, HMGR II inh -0.2, ROMK primary 0.444* and ROMK retest 0.0869.
Screening CCOC(=O)CSC1=NC(=O)/C(=C/c2ccc(Br)cc2)S1 returned HSV replic up inactive, m-calpain inh -15.9, Arbovirus inh -11.3, HMGR II inh -1.0, ROMK primary -0.715 and ROMK retest 0.0614*.
Screening CNc1ccccc1C(=O)OCC(C)=O returned HSV replic up inactive, m-calpain inh -371.3, Arbovirus inh 3.8, HMGR II inh -2.5 and ROMK primary 0.0496.
Screening CC1(C)Cc2nc(NC3CCCCC3)c(C#N)cc2CO1 returned HSV replic up inactive, m-calpain inh -458.0, Arbovirus inh 4.8, HMGR II inh -6.5, ROMK primary -2.52* and ROMK retest 0.072.
For CC(C)(CO)NCc1ccccc1OCC(=O)Nc1ccccc1 the results were HSV replic up inactive, m-calpain inh 17.0, Arbovirus inh -1.8, HMGR II inh 7.4 and ROMK primary 0.000711.
Screening CCOC(=O)c1ccccc1NC(=S)N1CC(C)CC(C)C1 (configuration not stated) returned m-calpain inh 19.8, Arbovirus inh 1.0, HMGR II inh -5.0 and ROMK retest 0.0639*.
For CCOC(=O)C1CCCN(c2nc3ccccc3nc2C(C#N)C(=O)OC(C)COC)C1 (configuration not stated) the results were HSV replic up inactive, m-calpain inh -1.9, Arbovirus inh -3.9, HMGR II inh -0.6, ROMK primary -0.145 and ROMK retest 0.0711.
For O=C(CC(=O)c1cc(Cl)ccc1O)c1ccccc1 the results were HSV replic up inactive, m-calpain inh 7.5, Arbovirus inh 0.5 and HMGR II inh -1.4.
Screening c1ccc(CC2CCN(C3=Nc4cccc5cccc3c45)CC2)cc1 returned m-calpain inh -89.9, Arbovirus inh -32.2, HMGR II inh -1.4, ROMK primary -4.39* and ROMK retest 0.0621*.
N#C/C(=C\c1cccnc1)c1nc2ccccc2[nH]1 was read as HSV replic up inactive and m-calpain inh -18.8.
Cc1onc(-c2c(F)cccc2Cl)c1C(=O)ONC(=O)c1ccco1 was read as HSV replic up inactive, m-calpain inh -26.1 and ROMK primary -0.0729.
CS(=O)(=O)Nc1ccc(C2=NN(S(C)(=O)=O)C(c3ccc4c(c3)OCO4)C2)cc1 (configuration not stated) was read as HSV replic up inconclusive, m-calpain inh -224.1, Arbovirus inh -8.7, HMGR II inh 1.6 and ROMK primary 0.403.
For CCOC(=O)c1ccccc1NC(=S)N1CCC(C)CC1 the results were HSV replic up inactive, m-calpain inh 6.6, Arbovirus inh -0.9, HMGR II inh 1.2 and ROMK primary 0.173.
`N#Cc1c(N)n(CCOC(=O)c2cccc(Br)c2)c2nc3ccccc3nc12` gave HSV replic up inactive, m-calpain inh -185.8, Arbovirus inh 11.2, HMGR II inh -0.9, ROMK primary -1.39 and ROMK retest 0.0888.

Bioassay records: PubChem BioAssay, several laboratories
